S1P2 agonist: activates the human S1P2 receptor | O95136 | 97,000 compounds, 0.46% hits | S1P2-expressing cell line, agonist reporter read-out | activation, % at 4.5 µM | AID 729; in the data active = activation above about 16%
Target sequence (O95136 whole entry, looked up): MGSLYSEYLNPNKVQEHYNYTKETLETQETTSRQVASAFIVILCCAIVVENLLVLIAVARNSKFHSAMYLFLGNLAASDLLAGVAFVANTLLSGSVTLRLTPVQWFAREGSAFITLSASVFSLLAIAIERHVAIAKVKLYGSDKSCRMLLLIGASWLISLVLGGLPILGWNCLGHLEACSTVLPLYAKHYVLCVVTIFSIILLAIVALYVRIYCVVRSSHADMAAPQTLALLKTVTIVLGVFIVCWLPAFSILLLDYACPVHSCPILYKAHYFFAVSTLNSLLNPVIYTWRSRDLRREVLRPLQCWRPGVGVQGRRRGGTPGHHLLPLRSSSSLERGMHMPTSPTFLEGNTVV
S1P2 blocker: blocks the human S1P2 receptor; AID 736; cell-based S1P2 antagonist assay, inhibition at 5 uM; inhibition, % at 5 µM; O95136; 97,000 compounds, 0.21% hits; in the data active = inhibition above about 45%;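 also: CRE beta-lactamase reporter cells expressing human S1P2 stimulated with S1P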
MRP reversal: compounds reversing MRP-mediated drug resistance | differential viability (reversal), % at 10 µM | H69AR cells + 2 uM doxorubicin, CellTiter-Glo, 72 h | 85,000 compounds, 0.04% hits | AID 602;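 active = viability drop by adding the cancer drug above about 55%, with treated viability meeting a 40% cutoff, limit read from the data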;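 also: larger differential means the compound sensitizes cells more to doxorubicin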
GALR2 agonist: activates the human galanin receptor 2; O43603; GALR2-expressing cells, agonist activation read-out; activation, % (test concentration not listed); 140,000 compounds, 0.48% hits; AID 803; in the data active = activation above about 5%, passing the limit was not always enough
MRP-1 activ: activators of MRP-1; H69AR cells + doxorubicin, viability rescue, CellTiter-Glo; viability increase, % at 10 µM; 140,000 compounds, 0.61% hits;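 active = viability gain under doxorubicin at or above a set limit, the compound median plus 3 SD, cut at about 4.7% in these data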;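 also: MRP-1 overexpressing cells given doxorubicin 25 µM after compound pretreatment; 18-22 h compound pretreatment then 72 h with doxorubicin before readout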
GALR2 blocker: antagonists of human galanin receptor 2 (GALR2). 140,000 compounds, 0.39% hits. inhibition, % at 4 µM. GALR2-expressing cells, antagonist mode. O43603. AID 828; in the data active = inhibition above about 27%;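 also: cells stimulated with galanin 1-16 at roughly its EC80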
Numbers stand for hits; - = inactive; . = no result shown. Only some compounds are listed: those with a hit (about 1.8% of all), similar ones and a draw of the others.

SMILES	S1P2 agonist	S1P2 blocker	MRP reversal	GALR2 agonist	MRP-1 activ	GALR2 blocker
Cc1nc2scc(-c3cccs3)c2c(=O)o1	-	-	-	-	-	-
CC1N=C2c3ccccc3N=C(SCc3cc(=O)n4cc(Cl)ccc4n3)N2C1=O (stereo not drawn)	25	-	-	-	-	-
CCN(CC)S(=O)(=O)c1cccc(NC(=O)CCSc2ccc(Cl)cc2)c1	.	.	.	-	5.5	-
CCOC(=O)CN(C(=O)CSc1nnc(COc2ccc(OC)cc2)n1C)c1ccccc1	96	-	-	-	5.6	-
O=C1/C(=C\c2cccs2)N=C(c2cccs2)N1Nc1ccccc1	-	-	-	-	6.9	-
Cc1ccc(N2C(=O)C(O)(C(F)(F)F)C3=C2CC(C)(C)CC3=O)cc1 (stereo not drawn)	.	.	.	-	-	-
O=C(COC(=O)CNC(=O)c1cccc([N+](=O)[O-])c1)Nc1nc2ccccc2s1	.	.	.	-	-	-
CCOC(=O)c1c(-c2cccs2)csc1NC(=O)CSc1ncn[nH]1	-	-	-	-	6.0	-
CN(Cc1ccccc1)c1ncnc2c1cnn2-c1ccccc1	-	-	-	-	5.3	-
CC(C)CCNC(=O)CN(CC1CCCO1)C(=O)CCC(=O)Nc1ccccn1 (stereo not drawn)	-	-	-	-	-	-
O=c1c2c3c(sc2n2cnnc2n1Cc1ccccc1)CN(Cc1ccccc1)CC3	-	-	64	-	.	-
COc1ccc(Br)cc1CN1CCCC(C(=O)N2CCCCC2)C1 (stereo not drawn)	-	-	-	-	-	-
COC(=O)c1cc(C(C)=O)n2ccccc12	-	-	.	-	-	-
Cc1cc(C(=O)COC(=O)c2ccc(O)cc2)c(C)n1Cc1ccco1	.	.	.	-	-	-
COCCCNCCCOc1ccc(Cl)cc1Br	-	-	.	-	-	-
COc1cc(/C=N/NC(=O)c2cc(-c3cccn3C)n[nH]2)cc(OC)c1OC	-	-	.	-	-	-
Cc1ccc(-c2noc(CCC(=O)N3CCCc4ccccc43)n2)cc1	43	-	-	-	-	-
O=C(Cn1nc(-c2ccc(Cl)cc2)ccc1=O)N1CCN(c2ccccc2)CC1	-	-	.	-	-	-
C(=N\Nc1nc(Nc2ccccc2)nc(N2CCOCC2)n1)/c1c[nH]c2ccccc12	-	47	.	-	-	-
Fc1ccc(Cn2ccc(-c3cnc(-c4ccccc4)s3)n2)cc1	-	-	-	-	-	-
C1=C(c2ccccc2)N2CCN=C2S1	-	-	-	-	-	-
COc1ccc(/C=N/NC(=O)C[n+]2ccccc2)c(OC)c1OC	.	.	.	-	-	-
COc1ccc(/C=N/N=C2\CC3CCC2(C)C3(C)C)cc1O (stereo not drawn)	-	-	.	-	-	-
COc1ccc(-n2nnnc2S(=O)(=O)Cc2ccc(C(=O)O)cc2)cc1	-	-	-	-	-	-
CCc1c(C)nc2ncnn2c1NCCc1ccc(OC)c(OC)c1	-	-	-	-	-	-
SMILES	S1P2 agonist	S1P2 blocker	MRP reversal	GALR2 agonist	MRP-1 activ	GALR2 blocker
CN(C)CCCNS(=O)(=O)c1ccc(N2CCC(c3ccc(Cl)cc3)=N2)cc1	202	-	-	132	-	-
Cc1ccc(-n2nc3c([n+]2[O-])CCc2c-3no[n+]2[O-])cc1	.	.	-	-	-	49
Cc1ccc(-c2nn(-c3ccccc3)cc2/C=N/NC(=O)c2ccc(Br)o2)cc1	-	100	.	-	-	-
CCCn1c(NCc2c[nH]c3ccccc23)nc2ccccc21	21	-	-	-	-	-
CC(/C=C/c1ccco1)=N\NC(=O)c1cccnc1	-	-	-	-	-	-
[O-][n+]1onc2c1CCc1c-2nn(-c2ccccc2Cl)[n+]1[O-]	-	-	.	-	-	42
C=CCc1cccc(OC)c1OCCOCCn1ccnc1	.	.	.	-	-	-
Cc1ccccc1Cn1nc(C)c(NC(=O)c2cc3nc(-c4ccco4)cc(C(F)(F)F)n3n2)c1C	-	-	-	-	-	-
COc1cccc(-n2cnc3scc(-c4cccs4)c3c2=O)c1	-	-	-	-	-	-
O=S(=O)(c1ccc(N2CCC(c3ccc(Cl)cc3)=N2)cc1)N(CCO)CCO	111	-	-	90	-	-
COc1ccccc1NC(=O)CSC(N)=O	-	-	-	-	5.6	-
CCOC(=O)Nc1ccc2c(c1)N(C(=O)CCN1CCOCC1)c1ccccc1S2=O (stereo not drawn)	-	-	-	-	-	41
CN(C)c1ccc(C(=O)Nc2cc(C(F)(F)F)ccc2-n2cncn2)cc1	-	-	-	-	-	-
COc1ccccc1N=Nc1nc(-c2ccccc2)c(-c2ccccc2)[nH]1	.	.	.	-	-	-
CCC(C)(C)NC(=O)c1ccc(Br)o1	.	.	.	-	-	-
CCOC(=O)c1ccc(N2C(=O)c3n[nH]c(C)c3C2c2ccc(OC)cc2OC)cc1 (stereo not drawn)	-	-	-	-	9.4	-
Cn1nc(C(F)(F)F)c2cc(NC(=O)OCc3ccc(C(C)(C)C)cc3)sc21	-	-	-	-	7.1	-
COc1ccc(-n2nnnc2S(=O)(=O)CC(=O)N2CCCCC2)cc1	-	53	-	-	-	48
CCn1c(SCC(=O)c2ccc(OC)cc2)nnc1C1CC1	-	-	-	-	-	-
O=C(Nc1ccc(Cl)cc1)C1CCCN(S(=O)(=O)c2cnc[nH]2)C1 (stereo not drawn)	-	-	-	-	4.9	-
CC(=O)Nc1cc(OC(C)=O)c2nonc2c1OC(C)=O	-	98	.	-	.	96
CC(C)CC(=O)n1sc(NC(=O)c2ccccc2)nc1=O	-	-	.	-	6.5	-
CS(=O)(=O)Nc1nnc(Cc2ccccc2)s1	-	-	-	-	7.9	-
Cc1ccc(-c2nnn(CC(=O)N3CCCc4ccccc43)n2)cc1	-	-	-	-	-	-
COc1cc(C2N3CC4(C)CN2CC(C)(C3)C4)ccc1O (stereo not drawn)	-	-	-	-	-	-
SMILES	S1P2 agonist	S1P2 blocker	MRP reversal	GALR2 agonist	MRP-1 activ	GALR2 blocker
COc1ccccc1NC(=O)CSC1=NCCN1	.	.	.	-	50	-
CN(C)CCCNS(=O)(=O)c1cc(Cl)ccc1Cl	-	-	-	-	-	-
O=S(=O)(/C=C/c1ccccc1)n1cnc2ccccc21	-	-	-	-	-	-
CC1C/C(=C/c2cccn2C)C(=O)/C(=C/c2cccn2C)C1 (stereo not drawn)	-	59	-	-	-	-
CC(=O)Nc1ccccc1O	.	.	-	-	-	-
NS(=O)(=O)c1ccc(N=Nc2c(-c3ccccc3)[nH]n(-c3nc(-c4ccccc4)cs3)c2=O)cc1	.	.	.	-	5.3	-
CCN(CC(=O)N1CCCCCC1)S(=O)(=O)c1ccc(Cl)cc1	-	-	.	-	-	-
COC(=O)c1sc(N)c(C(=O)OC)c1CSc1nc2sc3c(c2c(=O)n1C)CCC3	27	-	-	-	-	-

From PubChem
